According to PubChem BioAssay:
The source made the active and inactive calls. The rule behind the calls is not given here.

These molecules were tested against Pantothenate synthetase (Mycobacterium tuberculosis (strain ATCC 25618 / H37Rv)) (UniProt P9WIL5) (assay: Recombinant Mtb pantothenate synthetase (PanC) inhibitors, coupled enzyme, confirmatory (AID 375;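 note: 0% = full reaction with vehicle and 100% = no enzyme background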)). Details: coupled enzyme assay; at 10 µM, active compounds read high.
Sequence of Pantothenate synthetase (Mycobacterium tuberculosis (strain ATCC 25618 / H37Rv)) (P9WIL5 whole entry, looked up): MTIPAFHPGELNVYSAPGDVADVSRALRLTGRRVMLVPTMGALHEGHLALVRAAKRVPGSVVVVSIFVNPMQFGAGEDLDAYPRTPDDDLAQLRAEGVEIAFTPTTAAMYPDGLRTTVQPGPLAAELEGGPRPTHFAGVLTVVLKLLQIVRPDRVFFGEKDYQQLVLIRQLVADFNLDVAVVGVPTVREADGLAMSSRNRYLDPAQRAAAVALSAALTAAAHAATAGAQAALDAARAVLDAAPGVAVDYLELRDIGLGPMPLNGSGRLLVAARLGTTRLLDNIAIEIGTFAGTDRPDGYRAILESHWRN

Row | Structure (SMILES) | inhibition
1 | CCCC1C(C#N)=C(N)Oc2n[nH]c(C(C)(C)C)c21 (configuration not stated) | 0% (inactive)
2 | CS(=O)(=O)NCCSCc1c(F)cccc1Cl | 3% (inactive)
3 | CCOC(=O)C1CCN(C(=O)Nc2ccc3nc(C)c(C)nc3c2)CC1 | 0% (inactive)
4 | Cc1nc2cc(CO)ccc2n1C | 4% (inactive)
5 | Cc1csc2nc3ccccc3c(=O)n12 | 11% (inactive)
6 | N#CC1=C(SCC(=O)c2cc3ccccc3oc2=O)NC(=O)C(C#N)C12CCCC2 (configuration not stated) | 0% (inactive)
7 | CCOc1ccccc1NS(=O)(=O)c1c(C)noc1C | 0% (inactive)
